Consider 39 compounds from PubChem BioAssay AID743294 (Broad Institute, 2014).

The structures appear in SMILES notation. Results with a measured potency or affinity are listed apart. Calls of active or inactive are those of the source.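 The calls were made as follows: active = compounds lowering fluorescence whose fitted half-maximal dose is at most twice the top valid dose; inconclusive = flat fit between -70% and -30%, or poor curve fit; inactive = the rest.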

Caspase-8 (Homo sapiens), sequence (Q14790 whole entry, looked up): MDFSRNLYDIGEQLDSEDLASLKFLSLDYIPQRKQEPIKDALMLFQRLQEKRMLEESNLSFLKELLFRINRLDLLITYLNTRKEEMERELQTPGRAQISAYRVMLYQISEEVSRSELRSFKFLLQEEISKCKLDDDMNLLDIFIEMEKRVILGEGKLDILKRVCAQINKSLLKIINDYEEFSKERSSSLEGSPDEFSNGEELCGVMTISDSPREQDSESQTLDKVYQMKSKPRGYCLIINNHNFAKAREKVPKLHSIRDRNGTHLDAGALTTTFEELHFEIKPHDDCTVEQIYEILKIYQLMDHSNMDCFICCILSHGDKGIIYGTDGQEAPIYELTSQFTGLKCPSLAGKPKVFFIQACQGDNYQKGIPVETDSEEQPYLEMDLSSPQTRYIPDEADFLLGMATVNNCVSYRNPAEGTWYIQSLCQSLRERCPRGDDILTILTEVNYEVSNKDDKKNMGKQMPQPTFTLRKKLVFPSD

This assay has as its target Caspase-8 (Homo sapiens) (UniProt Q14790). The experiment in a line: caspase-8 inhibition counter-screen, dose response, selectivity assay for caspase-6 inhibitor project, biochemical, Z-IETD-R110 fluorescence, cherry-picked samples (AID 743294). Particulars: purified caspase-8, Z-IETD-R110 cleavage fluorescence; series mostly up to 35 µM.
With `O=C(O)/C(=C\c1ccc(Cl)c([N+](=O)[O-])c1)c1ccc(S(=O)(=O)N2CCCC2)s1`, the compound was called inactive.
As to `O=C(O)CC(CCc1ccccc1)OC1OC(CO)C(O)C(O)C1O` (centres undefined), the call was inactive.
Then `CC(CNc1ccccc1O)C(=O)O` (centres undefined), with “inactive”.
Consider `CCCSC1=N/C(=C\c2ccc([N+](=O)[O-])o2)C(=O)S1`, for which the compound was classed as inactive.
The result for `O=C(C[C@@H]1C[C@H]2c3cc(NC(=O)NC4CCCCC4)ccc3O[C@H]2[C@H](CO)O1)NCc1ccccn1` reads “inactive”.
Then `O=P(c1ccccc1)(c1ccccc1)c1cc(S(=O)(=O)O)ccc1O`, with “inactive”; and `COc1cc(NC(C)CCCNC(C)C)c2ncccc2c1OC` (centres undefined), with “inactive”.
Consider `COc1ccc([N+](=O)[O-])cc1NC(=O)CCS(=O)(=O)c1ccc(Br)cc1`, for which the call was inactive.
For the compound `O=C(CCO)c1ccc(O)cc1`, the call was inactive.
Consider `O=C(O)Cc1ccc(-n2cccc2)cc1`, for which the result was inactive.
`O=c1c(CO)cc(CO)cc(CO)c1O`: the call was inactive.
With `Cc1ccc(S(=O)c2ccc([N+](=O)[O-])c3nonc23)cc1` (centres undefined), the compound was classed as inactive.
In the case of `Cc1cc(C=O)c(C)n1-c1cc(C(=O)O)cc(C(=O)O)c1`, the outcome was inactive.
For `CCN(CC)CCCC(C)n1c2nc(=O)[nH]c(=O)c-2nc2cc(Cl)ccc21` (centres undefined), the outcome was inactive.
With `[O-][n+]1onc2c1CCc1c-2nn(-c2ccccc2Cl)[n+]1[O-]`, the compound was called inactive.
The result for `CCCCNC(=O)c1nc(C2CCNCC2)oc1-c1cccc(C(F)(F)F)c1` reads “inactive”; that for `COc1cc(NCCCCC(C)N)c2nccc(C)c2c1` (centres undefined), “inactive”.
Regarding `CCOC(=O)c1sc2nc(OCCN3CCOCC3)cc(C)c2c1N`, the call was inactive.
For the compound `COCCn1c2nc(=O)n(-c3ccccc3)c(=O)c-2nc2ccccc21`, the compound was classed as inactive.
On to `O=C(Nc1ccc2nc3n(c(=O)c2c1)CCCCC3)c1c(F)ccc([N+](=O)[O-])c1F`, for which the result was inactive.
With `O=c1cc2c(=O)oc3cc(O)c(O)oc3c2c(O)c1O`, the outcome was inactive.
As to `Nc1cc(S(=O)(=O)O)cc([N+](=O)[O-])c1O`, the compound was classed as inactive.
Consider `Cc1cc(C=O)c(C)n1-c1ccc(Cl)c(C(=O)O)c1`, for which the compound was called inactive.
Then `Oc1cc2c(cc1O)[C@H]1c3ccc(O)c(O)c3OC[C@@]1(O)C2`, with “inactive”; and `Cc1oc2c(cc(NS(=O)(=O)c3ccc(C(C)C)cc3)c3ccccc32)c1C(=O)O`, with “inactive”; and `CO[C@H]1CN(C)C(=O)c2cc(NC(C)=O)ccc2OC[C@@H](C)N(C(=O)CC2CC2)C[C@H]1C`, with “inactive”.
Turning to `Nc1ccc(Nc2ccccc2)c(S(=O)(=O)O)c1`, the call was inactive.
As for `O=C(O)CCc1ccc(-c2ccc(Br)cc2)n1CC(=O)O`, the compound was classed as inactive.
For `CNS(=O)(=O)c1cccc(C(=O)OCC(=O)N2c3ccccc3NC(=O)C2(C)C)c1`, the compound was classed as inactive.
As to `COc1ccc(NS(=O)(=O)c2ccc3c(c2)[C@H]2C=CC[C@H]2[C@@H](c2ccc(C(=O)O)cc2)N3)cc1`, the compound was classed as inactive.
`O=C(Nc1ccc(S(=O)(=O)Nc2cnc3ccccc3n2)cc1)c1ccc(Cl)c([N+](=O)[O-])c1`: the compound was called inactive.
Consider `Cc1ccc(S(=O)(=O)Nc2csc(C)c2C(=O)O)cc1`, for which the outcome was inactive.
On to `O=[N+]([O-])c1c(Nc2ccccn2)cc(Cl)c2nonc12`, for which the compound was called inactive.
The result for `CCOC(=O)[C@H](Cc1c[nH]c2ccccc12)NC(=O)CN=[N+]=[N-]` reads “inactive”.
As for `Cn1cnnc1SCC(=O)Nc1ncc([N+](=O)[O-])s1`, the compound was classed as inactive.
As to `COc1ccc(C(=O)OCC(=O)Nc2ncc([N+](=O)[O-])s2)cc1OC`, the compound was classed as inactive.
Then `Nc1c(O)cccc1C(=O)O`, with “inactive”; and `Cc1[nH]nc(S(=O)CC(=O)O)c1[N+](=O)[O-]` (centres undefined), with “inactive”.
For the compound `C/C(CC(=O)N1CCCC1)=N\NC(=O)c1cc2ccccc2cc1O`, the compound was called inactive.
